Among all 5,500 compounds or so, about 2,000 (36%) were called active. Inconclusive results (about 18%) are left out. No stated cut-off is given here; in the data, active means normalized growth mostly below about 0.91 (no sharp cut-off); inconclusive means no clear call, values can overlap the other calls; inactive means mostly above about 0.92. Some of the results follow.
Test: chemical genetic growth profiling, strain panel (AID 1159580);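 further: tested at 20 µM; growth read once vehicle control cultures reached saturation at 30 °C; 1 = growth at the plate median or of vehicle wells; lower values mean less growth of the strain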
Conditions: growth OD
[1] = S. cerevisiae deletion strains, locus YAL013W, strain DEP1, hits give low values
[2] = S. cerevisiae deletion strains, locus YCL061C, strain MRC1, hits give low values
[3] = S. cerevisiae deletion strains, locus YDR150W, strain NUM1, hits give low values
[4] = S. cerevisiae deletion strains, locus YGR229C, strain SMI1, hits give low values
[5] = S. cerevisiae deletion strains, locus YHR030C, strain SLT2, hits give low values
[6] = S. cerevisiae deletion strains, locus YJL187C, strain SWE1, hits give low values
[7] = S. cerevisiae deletion strains, locus YJR075W, strain HOC1, hits give low values
[8] = S. cerevisiae deletion strains, locus YMR307W, strain GAS1, hits give low values
[9] = S. cerevisiae deletion strains, locus YNL128W, strain TEP1, hits give low values
[10] = S. cerevisiae deletion strains, locus YNL322C, strain KRE1, hits give low values
[11] = S. cerevisiae deletion strains, locus YPL055C, strain LGE1, hits give low values
[12] = S. cerevisiae deletion strains, locus YPL241C, strain CIN2, hits give low values
[13] = S. cerevisiae deletion strains, locus YBR229C, strain ROT2, hits give low values
[14] = S. cerevisiae deletion strains, locus YDL101C, strain DUN1, hits give low values
[15] = S. cerevisiae deletion strains, locus YDL134C, strain PPH21, hits give low values
[16] = S. cerevisiae deletion strains, locus YEL061C, strain CIN8, hits give low values
[17] = S. cerevisiae deletion strains, locus YGR078C, strain PAC10, hits give low values
[18] = S. cerevisiae deletion strains, locus YHR087W, strain rtc3, hits give low values
[19] = S. cerevisiae deletion strains, locus YJR043C, strain POL32, hits give low values
[20] = S. cerevisiae deletion strains, locus YLR039C, strain RIC1, hits give low values
[21] = S. cerevisiae deletion strains, locus YLR058C, strain SHM2 (second series), hits give low values
[22] = S. cerevisiae deletion strains, locus YLR085C, strain ARP6, hits give low values
[23] = S. cerevisiae deletion strains, locus YLR262C, strain YPT6, hits give low values
[24] = S. cerevisiae deletion strains, locus YML094W, strain GIM5, hits give low values
[25] = S. cerevisiae deletion strains, locus YMR219W, strain ESC1, hits give low values
[26] = S. cerevisiae deletion strains, locus YMR263W, strain SAP30, hits give low values
[27] = S. cerevisiae deletion strains, locus YNL153C, strain GIM3, hits give low values
[28] = S. cerevisiae deletion strains, locus YNL298W, strain CLA4 (second series), hits give low values
[29] = S. cerevisiae deletion strains, locus YNR030W, strain Alg12, hits give low values
[30] = S. cerevisiae deletion strains, locus YPR135W, strain CTF4, hits give low values

Measured: normalized growth

Cc1ccc(C(=O)Nc2ccc(S(=O)(=O)O)c3cc(S(=O)(=O)O)cc(S(=O)(=O)O)c23)cc1NC(=O)c1cccc(NC(=O)Nc2cccc(C(=O)Nc3cc(C(=O)Nc4ccc(S(=O)(=O)O)c5cc(S(=O)(=O)O)cc(S(=O)(=O)O)c45)ccc3C)c2)c1
inactive: [1] 1.03 | S. cerevisiae deletion strains, locus YAL021C, strain ccr4, hits give low values 1.03 | S. cerevisiae deletion strains, locus YAL026C, strain drs2, hits give low values 1 | S. cerevisiae deletion strains, locus YAL030W, strain snc1, hits give low values 1.01 | S. cerevisiae deletion strains, locus YAL040C, strain CLN3, hits give low values 0.968 | S. cerevisiae deletion strains, locus YBL061C, strain skt5, hits give low values 1.01 | S. cerevisiae deletion strains, locus YBR009C, strain hhf1, hits give low values 0.98 | S. cerevisiae deletion strains, locus YBR023C, strain chs3, hits give low values 1.04 | S. cerevisiae deletion strains, locus YBR171W, strain sec66, hits give low values 1.03 | S. cerevisiae deletion strains, locus YBR231C, strain swc5, hits give low values 1.02 | S. cerevisiae deletion strains, locus YBR279W, strain paf1, hits give low values 1.02 | S. cerevisiae deletion strains, locus YCL011C, strain gbp2, hits give low values 1.02 | S. cerevisiae deletion strains, locus YCL016C, strain dcc1, hits give low values 1.03 | S. cerevisiae deletion strains, locus YCL061C, strain MRC1 (second series), hits give low values 1 | [2] 1.03 | S. cerevisiae deletion strains, locus YCL069W, strain vba3, hits give low values 1.01 | S. cerevisiae deletion strains, locus YCR088W, strain abp1, hits give low values 1.01 | S. cerevisiae deletion strains, locus YDL005C, strain med2, hits give low values 1.02 | S. cerevisiae deletion strains, locus YDL040C, strain nat1, hits give low values 1.01 | S. cerevisiae deletion strains, locus YDR001C, strain nth1, hits give low values 1.01 | S. cerevisiae deletion strains, locus YDR069C, strain doa4, hits give low values 1.02 | S. cerevisiae deletion strains, locus YDR137W, strain rgp1, hits give low values 1.05 | [3] 0.998 | S. cerevisiae deletion strains, locus YDR159W, strain sac3, hits give low values 1 | S. cerevisiae deletion strains, locus YDR195W, strain ref2 1.02 | S. cerevisiae deletion strains, locus YDR297W, strain sur2, hits give low values 1.01 | S. cerevisiae deletion strains, locus YDR334W, strain swr1, hits give low values 1.03 | S. cerevisiae deletion strains, locus YDR335W, strain msn5, hits give low values 1.02 | S. cerevisiae deletion strains, locus YDR363W, strain ESC2, hits give low values 1.01 | S. cerevisiae deletion strains, locus YDR392W, strain spt3, hits give low values 0.975 | S. cerevisiae deletion strains, locus YEL003W, strain gim4, hits give low values 1.01 | S. cerevisiae deletion strains, locus YEL037C, strain rad23, hits give low values 1.01 | S. cerevisiae deletion strains, locus YEL061C, strain CIN8 (second series), hits give low values 1.01 | S. cerevisiae deletion strains, locus YER002W, strain NOP16, hits give low values 1.03 | S. cerevisiae deletion strains, locus YER015W, strain faa2, hits give low values 0.999 | S. cerevisiae deletion strains, locus YER016W, strain bim1, hits give low values 1.01 | S. cerevisiae deletion strains, locus YER111C, strain swi4, hits give low values 1.03 | S. cerevisiae deletion strains, locus YER155C, strain BEM2 (second series), hits give low values 1.03 | S. cerevisiae deletion strains, locus YFR010W, strain ubp6, hits give low values 1.01 | S. cerevisiae deletion strains, locus YGL167C, strain pmr1, hits give low values 1.01 | S. cerevisiae deletion strains, locus YGL173C, strain kem1, hits give low values 1.02 | S. cerevisiae deletion strains, locus YGL227W, strain vid30, hits give low values 1.03 | S. cerevisiae deletion strains, locus YGL240W, strain doc1, hits give low values 1.04 | S. cerevisiae deletion strains, locus YGL253W, strain hxk2, hits give low values 1.03 | [4] 1.04 | S. cerevisiae deletion strains, locus YHR013C, strain ard1, hits give low values 1.05 | S. cerevisiae deletion strains, locus YHR027C, strain rpn1, hits give low values 1.03 | [5] 1.11 | S. cerevisiae deletion strains, locus YHR079C, strain IRE1, hits give low values 1.1 | S. cerevisiae deletion strains, locus YHR142W, strain chs7, hits give low values 1.04 | S. cerevisiae deletion strains, locus YJL092W, strain hpr5, hits give low values 1.02 | S. cerevisiae deletion strains, locus YJL095W, strain BCK1 (second series), hits give low values 1.01 | S. cerevisiae deletion strains, locus YJL095W, strain BCK1, hits give low values 1.09 | S. cerevisiae deletion strains, locus YJL115W, strain asf1, hits give low values 1.03 | S. cerevisiae deletion strains, locus YJL129C, strain trk1, hits give low values 1.07 | S. cerevisiae deletion strains, locus YJL154C, strain vps35, hits give low values 1.03 | S. cerevisiae deletion strains, locus YJL164C, strain tpk1, hits give low values 1 | S. cerevisiae deletion strains, locus YJL166W, strain qcr8, hits give low values 1.03 | [6] 1.02 | S. cerevisiae deletion strains, locus YJR066W, strain TOR1, hits give low values 0.998 | [7] 1.01 | S. cerevisiae deletion strains, locus YKL160W, strain elf1, hits give low values 1.05 | S. cerevisiae deletion strains, locus YKR026C, strain gcn3, hits give low values 1.02 | S. cerevisiae deletion strains, locus YKR091W, strain srl3, hits give low values 1.01 | S. cerevisiae deletion strains, locus YLL001W, strain dnm1, hits give low values 1.07 | S. cerevisiae deletion strains, locus YLL026W, hits give low values 1.01 | S. cerevisiae deletion strains, locus YLL041C, strain sdh2, hits give low values 1.02 | S. cerevisiae deletion strains, locus YLR027C, strain aat2, hits give low values 1.02 | S. cerevisiae deletion strains, locus YLR113W, strain HOG1, hits give low values 1.12 | S. cerevisiae deletion strains, locus YLR221C, strain rsa3, hits give low values 1.03 | S. cerevisiae deletion strains, locus YLR258W, strain gsy2, hits give low values 1 | S. cerevisiae deletion strains, locus YLR262C, strain YPT6 (second series), hits give low values 1.04 | S. cerevisiae deletion strains, locus YLR320W, strain mms22, hits give low values 1.07 | S. cerevisiae deletion strains, locus YLR342W, strain FKS1, hits give low values 1.02 | S. cerevisiae deletion strains, locus YLR357W, strain rsc2, hits give low values 1.03 | S. cerevisiae deletion strains, locus YLR370C, strain arc18, hits give low values 1.03 | S. cerevisiae deletion strains, locus YLR384C, strain iki3, hits give low values 1.01 | S. cerevisiae deletion strains, locus YML120C, strain ndi1, hits give low values 1.04 | S. cerevisiae deletion strains, locus YMR058W, strain fet3, hits give low values 1.03 | S. cerevisiae deletion strains, locus YMR125W, strain sto1, hits give low values 1.06 | S. cerevisiae deletion strains, locus YMR129W, hits give low values 1.01 | S. cerevisiae deletion strains, locus YMR205C, strain PFK2, hits give low values 1.06 | S. cerevisiae deletion strains, locus YMR231W, strain pep5, hits give low values 1.01 | [8] 0.993 | S. cerevisiae deletion strains, locus YNL071W, strain lat1, hits give low values 1.02 | [9] 1.01 | S. cerevisiae deletion strains, locus YNL175C, strain NOP13, hits give low values 1.02 | S. cerevisiae deletion strains, locus YNL183C, strain NPR1, hits give low values 1 | S. cerevisiae deletion strains, locus YNL197C, strain WHI3, hits give low values 1 | S. cerevisiae deletion strains, locus YNL209W, strain ssb2, hits give low values 1.02 | S. cerevisiae deletion strains, locus YNL224C, strain SQS1, hits give low values 1.02 | S. cerevisiae deletion strains, locus YNL248C, strain rpa49, hits give low values 1.06 | S. cerevisiae deletion strains, locus YNL322C, strain KRE1 (second series), hits give low values 1.03 | [10] 1.04 | S. cerevisiae deletion strains, locus YNR049C, strain mso1, hits give low values 1.01 | S. cerevisiae deletion strains, locus YOR001W, strain rrp6, hits give low values 0.967 | S. cerevisiae deletion strains, locus YOR070C, strain gyp1, hits give low values 1.02 | S. cerevisiae deletion strains, locus YOR080W, strain dia2, hits give low values 1.01 | S. cerevisiae deletion strains, locus YOR083W, strain WHI5 (second series), hits give low values 0.997 | S. cerevisiae deletion strains, locus YOR083W, strain WHI5, hits give low values 1.04 | S. cerevisiae deletion strains, locus YOR106W, strain vam3, hits give low values 1.05 | S. cerevisiae deletion strains, locus YOR231W, strain MKK1, hits give low values 1.11 | S. cerevisiae deletion strains, locus YOR265W, strain rbl2, hits give low values 1.01 | S. cerevisiae deletion strains, locus YOR270C, strain vph1, hits give low values 1.11 | S. cerevisiae deletion strains, locus YOR290C, strain snf2, hits give low values 1.06 | S. cerevisiae deletion strains, locus YPL051W, strain arl3, hits give low values 1.05 | [11] 1.02 | S. cerevisiae deletion strains, locus YPL078C, strain atp4, hits give low values 1.06 | S. cerevisiae deletion strains, locus YPL106C, strain sse1, hits give low values 1.01 | S. cerevisiae deletion strains, locus YPL240C, strain hsp82, hits give low values 1.01 | [12] 1 | S. cerevisiae deletion strains, locus YPL256C, strain CLN2, hits give low values 1.14

CSc1nc(N)n(-c2ccccc2)n1
inactive: [1] 1 | [13] 1.02 | [2] 1.02 | [14] 1 | [15] 1.01 | [3] 0.916 | [16] 1.06 | [17] 1 | [4] 0.99 | [5] 1.05 | [18] 1 | [19] 0.989 | [7] 1 | S. cerevisiae deletion strains, locus YKL190W, strain CNB1, hits give low values 1.01 | [20] 1.03 | [21] 1.02 | [22] 0.995 | [23] 1.09 | [24] 0.988 | [25] 1 | [26] 1 | [27] 1 | [28] 1 | [10] 1 | [29] 1.02 | [11] 0.994 | [12] 1.01 | [30] 1.07 | S. cerevisiae strains, strain wild type, hits give low values 1.01

CSc1c(-c2ccccc2)c(N)nn1S(=O)(=O)c1ccccc1
active: [6] 0.0597
inactive: [1] 0.99 | [13] 0.982 | [2] 0.993 | [14] 0.978 | [15] 0.998 | [3] 0.979 | [16] 0.967 | [17] 0.98 | [5] 0.913 | [18] 0.973 | [19] 1.01 | [7] 0.971 | [20] 0.836 | [21] 0.996 | [22] 0.849 | [23] 0.901 | [24] 0.944 | [25] 1 | [26] 0.983 | [8] 0.815 | [9] 0.97 | [27] 1 | [28] 0.907 | [10] 0.987 | [29] 0.951 | [11] 0.994 | [12] 0.943 | [30] 0.945

From PubChem BioAssay AID1159580 (chemical genetic matrix, 2015)
